Reference: PubChem BioAssay (Tox21)
A number with no mark means an inactive call. Inconclusive results are not listed. A call without a number means that no potency is given here. Calls of active or inactive are those of the source. Unless noted, calls come from the whole dose curve.

How the values were obtained:
[1] = Nuclear factor erythroid 2-related factor 2/antioxidant responsive element (Nrf2/ARE) small molecule agonists: qHTS cell viability counter screen in human keratinocytes (AID 1919968; active = well fitted curve in the direction sought with a large enough effect in the repeat runs; an effect the other way counts as inactive or inconclusive; note: nearly all actives have a fitted effect of over 55% in size)
Summary of the method: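 Fluorescence read-out from CellTiter-Fluor after 1 h at 37 C. Wells held HaCaT-derived ARE-luciferase reporter cells (1,500/well) treated 23 h with DMSO-dissolved compounds. Run in the same wells as the luciferase agonist read.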

[2] = Nuclear factor erythroid 2-related factor 2/antioxidant responsive element (Nrf2/ARE) small molecule agonists: luciferase reporter gene qHTS assay in human keratinocytes (AID 1919969); note: nearly all actives have a fitted effect of over 35% in size
[3] = biological target: KiSS-1 receptor (Homo sapiens) (UniProt Q969F8); experiment: Human kisspeptin (KISS1R) small molecule agonists, calcium flux assay in KISS1R-HEK293 cells (AID 1920064; active = well fitted curve in the direction sought with a large enough effect in the repeat runs; an effect the other way counts as inactive or inconclusive)
Sequence of KiSS-1 receptor (Homo sapiens) (Q969F8 whole entry, looked up): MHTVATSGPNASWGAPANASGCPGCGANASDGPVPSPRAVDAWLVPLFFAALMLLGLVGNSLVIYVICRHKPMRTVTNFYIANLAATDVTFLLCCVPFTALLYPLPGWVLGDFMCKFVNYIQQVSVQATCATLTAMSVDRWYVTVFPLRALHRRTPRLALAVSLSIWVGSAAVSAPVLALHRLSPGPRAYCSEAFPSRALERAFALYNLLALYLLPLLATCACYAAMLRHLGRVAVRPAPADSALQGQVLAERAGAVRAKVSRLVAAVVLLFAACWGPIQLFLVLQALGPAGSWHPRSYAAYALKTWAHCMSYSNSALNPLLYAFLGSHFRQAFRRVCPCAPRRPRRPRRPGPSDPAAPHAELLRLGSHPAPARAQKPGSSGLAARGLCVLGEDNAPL
Summary of the method: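 Calcium flux read-out: kinetic fluorescence at Ex/Em=480/540, 1 s intervals over 3 min, after pin-tool compound addition to dye-loaded KISS1R-HEK293 cells. Fifteen concentrations, triplicates.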

[4] = G protein-coupled receptor (GPCR) small molecule agonists, calcium flux assay: HEK293 wild type cell line counter screen (AID 1920065)
Summary of the method: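 Agonist mode; 18 h seeding at 37 C, 1 h dye load at 37 C; compounds pinned from DMSO, ATP as positive control; kinetic fluorescence 480/540 nm, 3 min, 1 s reads; 15 concentrations, triplicate.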

[5] = p53 small molecule agonists, cell-based qHTS assay with human liver microsomes (AID 1963577)
Summary of the method: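 Fluorescence of the beta-lactamase reporter in p53RE-bla cells, detected with LiveBLAzer substrate (2 h, room temperature, dark), served as the read-out after 16 h compound exposure at 37 C with human liver microsomes and NADPH, each 0.5 mg/mL final.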

[6] = p53 small molecule agonists, cell-based qHTS assay with rat liver microsomes (AID 1963578)
Summary of the method: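 Cells carrying a p53 response element–beta-lactamase reporter were plated and rested 5 h, then dosed with compound in DMSO plus rat liver microsomes and NADPH, each at 0.5 mg/mL final. After 16 h at 37 C, LiveBLAzer substrate was added for 2 h.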

[7] = p53 small molecule agonists, cell-based qHTS assay with human liver microsomes: qHTS cell viability counter screen (AID 1963579); note: nearly all actives have a fitted effect of over 45% in size
Summary of the method: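 Cytotoxicity counter screen: p53RE-bla, 4,000 cells/well; 5 h settle, 37 C/5% CO2; cpd + HLM 0.5 mg/mL + NADPH 0.5 mg/mL (final); 16 h, 37 C; CellTiter-Glo, 30 min RT, luminescence.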

[8] = p53 small molecule agonists, cell-based qHTS assay: qHTS cell viability counter screen (AID 1963581); note: nearly all actives have a fitted effect of over 45% in size
Summary of the method: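 Cytotoxicity read-out: ATP-based luminescence (CellTiter-Glo, 30 min RT) measured in the same wells as the p53 reporter assay, HCT-116 p53RE-bla cells, 16 h compound exposure at 37 C.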

[9] = biological target: 5-hydroxytryptamine receptor 2A (Homo sapiens) (UniProt P28223); experiment: 5-hydroxytryptamine receptor 2A (HTR2A) small molecule antagonists, cell-based qHTS assay (AID 1963586); note: nearly all actives have a fitted effect of over 45% in size
Sequence of 5-hydroxytryptamine receptor 2A (Homo sapiens) (P28223 whole entry, looked up): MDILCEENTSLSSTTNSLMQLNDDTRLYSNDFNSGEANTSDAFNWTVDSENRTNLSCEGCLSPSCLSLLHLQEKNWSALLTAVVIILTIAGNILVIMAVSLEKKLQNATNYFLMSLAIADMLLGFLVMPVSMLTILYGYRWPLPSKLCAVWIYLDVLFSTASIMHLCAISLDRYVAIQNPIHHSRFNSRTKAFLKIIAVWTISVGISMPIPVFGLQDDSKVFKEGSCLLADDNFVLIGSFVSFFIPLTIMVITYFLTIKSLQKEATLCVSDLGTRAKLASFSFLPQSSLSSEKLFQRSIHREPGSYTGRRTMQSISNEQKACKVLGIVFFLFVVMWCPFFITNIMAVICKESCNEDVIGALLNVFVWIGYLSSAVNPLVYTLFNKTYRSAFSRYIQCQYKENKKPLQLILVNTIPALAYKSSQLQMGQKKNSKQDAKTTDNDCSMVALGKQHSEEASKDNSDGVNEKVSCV
Summary of the method: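 CHO cells stably expressing human HTR2A were plated for 18 h at 37 C, then loaded with calcium dye for 1 h. Compounds were preincubated 5 min at room temperature before DOI (4 nM solution) was added. Kinetic fluorescence was read for 3 min.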

[10] = biological target: 5-hydroxytryptamine receptor 2A (Homo sapiens) (UniProt P28223); experiment: 5-hydroxytryptamine receptor 2A (HTR2A) small molecule agonists, cell-based qHTS assay (AID 1963587); note: nearly all actives have a fitted effect of over 30% in size
Summary of the method: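 Kinetic calcium-flux fluorescence (2 min, 1 sec intervals) after compound addition in agonist mode. HTR2A-CHO cells were cultured 18 h, then dye-loaded 1 h at 37 C.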

[11] = biological target: Muscarinic acetylcholine receptor M1 (Homo sapiens) (UniProt P11229); experiment: Cholinergic receptor muscarinic 1 (CHRM1) small molecule antagonists, cell-based qHTS assay (AID 1963588); note: nearly all actives have a fitted effect of over 40% in size; note: potency is the fitted concentration of half-maximal effect
Sequence of Muscarinic acetylcholine receptor M1 (Homo sapiens) (P11229 whole entry, looked up): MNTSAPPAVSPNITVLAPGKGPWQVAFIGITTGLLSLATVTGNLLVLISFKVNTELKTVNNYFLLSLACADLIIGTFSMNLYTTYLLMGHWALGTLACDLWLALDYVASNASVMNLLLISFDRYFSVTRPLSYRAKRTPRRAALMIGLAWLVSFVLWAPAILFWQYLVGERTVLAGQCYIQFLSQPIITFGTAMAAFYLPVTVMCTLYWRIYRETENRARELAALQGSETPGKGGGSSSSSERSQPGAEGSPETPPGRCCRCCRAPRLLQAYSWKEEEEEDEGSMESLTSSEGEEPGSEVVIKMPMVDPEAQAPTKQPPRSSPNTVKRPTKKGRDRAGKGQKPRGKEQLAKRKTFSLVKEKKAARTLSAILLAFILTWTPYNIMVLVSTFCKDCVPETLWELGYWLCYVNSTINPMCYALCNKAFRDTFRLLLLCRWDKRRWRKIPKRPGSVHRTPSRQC
Summary of the method: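 Compounds were tested at 15 concentrations in three independent runs. Dye-loaded CHRM1-CHO cells were exposed 5 min at room temperature before stimulation by acetylcholine added at 50nM. Intracellular calcium was read kinetically on FDSS for 3 min.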

[12] = biological target: Muscarinic acetylcholine receptor M1 (Homo sapiens) (UniProt P11229); experiment: Cholinergic receptor muscarinic 1 (CHRM1) small molecule agonists, cell-based qHTS assay (AID 1963589); note: nearly all actives have a fitted effect of over 35% in size
Summary of the method: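 Calcium flux read-out: kinetic fluorescence at 1 sec intervals after pin-tool compound addition to dye-loaded CHRM1-CHO cells (human M1). Agonist mode; 15 concentrations tested in triplicate independent runs.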

[13] = cAMP Responsive Elements (CRE) small molecule agonists, cell-based qHTS assay (AID 1963590)
Summary of the method: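 Beta-lactamase reporter readout: LiveBLAzer B/G FRET substrate, 2 h at room temperature, added after 3 h compound treatment of CRE-bla HEK 293T cells at 37 C/5% CO2.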

[14] = cAMP Responsive Elements (CRE) small molecule antagonists, cell-based qHTS assay (AID 1963591; active = well fitted inhibition curve with a large enough effect in the signal ratio in the repeat runs, not every such curve was filed as active; the % refers to the signal ratio)
Summary of the method: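 HEK293T CRE-bla; 18 h preincubation; compound pin-transfer; NKH477 0.25 uM final, 3 h, 37 C; LiveBLAzer FRET substrate 2 h RT.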

[15] = biological target: Beta-2 adrenergic receptor (Homo sapiens) (UniProt P07550); experiment: Adrenergic beta2 receptor (ADRB2) small molecule antagonists, cell-based qHTS assay (AID 1963592); note: series mostly up to about 92 µM; nearly all actives have a fitted effect of over 50% in size
Sequence of Beta-2 adrenergic receptor (Homo sapiens) (P07550 whole entry, looked up): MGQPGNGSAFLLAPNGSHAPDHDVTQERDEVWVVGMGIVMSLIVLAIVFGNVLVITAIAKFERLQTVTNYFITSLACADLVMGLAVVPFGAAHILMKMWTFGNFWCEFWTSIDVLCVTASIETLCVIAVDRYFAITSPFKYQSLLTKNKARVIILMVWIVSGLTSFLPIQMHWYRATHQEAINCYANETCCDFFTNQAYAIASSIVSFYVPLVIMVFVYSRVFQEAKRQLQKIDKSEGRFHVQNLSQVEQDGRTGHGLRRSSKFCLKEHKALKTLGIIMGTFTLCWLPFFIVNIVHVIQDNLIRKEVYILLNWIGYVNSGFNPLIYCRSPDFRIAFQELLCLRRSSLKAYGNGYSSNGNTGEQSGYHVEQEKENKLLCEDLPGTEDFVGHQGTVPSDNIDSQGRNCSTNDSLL
Summary of the method: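 Assay format: CHO-ADRB2 cells, 18-20hr seeding at 37C/5% CO2, then compound plus 1nM isoproterenol agonist mix for 0.5hr RT. Homogeneous time-resolved fluorescence cAMP detection after 1hr, expressed as 665/615 nm ratio.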

[16] = biological target: D(2) dopamine receptor (Homo sapiens) (UniProt P14416); experiment: Dopamine D2 receptor (DRD2) small molecule agonists, cell-based qHTS assay (AID 1963594); note: nearly all actives have a fitted effect of over 35% in size
Sequence of D(2) dopamine receptor (Homo sapiens) (P14416 whole entry, looked up): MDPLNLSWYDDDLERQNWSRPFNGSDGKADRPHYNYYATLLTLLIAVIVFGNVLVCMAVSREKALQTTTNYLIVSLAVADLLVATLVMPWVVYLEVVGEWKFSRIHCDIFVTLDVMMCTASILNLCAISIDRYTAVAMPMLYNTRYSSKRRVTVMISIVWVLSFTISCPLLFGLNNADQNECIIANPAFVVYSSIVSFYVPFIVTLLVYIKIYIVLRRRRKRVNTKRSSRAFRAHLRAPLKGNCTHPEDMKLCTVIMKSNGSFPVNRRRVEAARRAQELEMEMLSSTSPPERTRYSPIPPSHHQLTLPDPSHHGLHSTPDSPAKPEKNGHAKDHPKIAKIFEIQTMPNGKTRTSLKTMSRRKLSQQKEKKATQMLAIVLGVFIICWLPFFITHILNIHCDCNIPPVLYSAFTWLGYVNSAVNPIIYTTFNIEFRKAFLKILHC
Summary of the method: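 cAMP accumulation in DRD2-HEK293 cells measured by HTRF after 1 h detection; compounds added 10 min before NKH477 (200nM […]) forskolin-analogue stimulation, 30 min at room temperature, with Ro20-1724 present at 0.1 mM final.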

[17] = biological target: D(2) dopamine receptor (Homo sapiens) (UniProt P14416); experiment: Dopamine D2 receptor (DRD2) small molecule antagonists, cell-based qHTS assay (AID 1963595; active = well fitted inhibition curve with a large enough effect in the signal ratio in the repeat runs, with a control signal flat; the % refers to the signal ratio)
Summary of the method: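 HEK293 cells stably expressing DRD2, preincubated with 0.1 mM Ro20-1724 and compounds 10 min, were stimulated with 200 nM NKH477 plus 12 nM quinpirole for 30 min at room temperature; cAMP measured by HTRF (665/620 nm).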

[18] = p53 small molecule agonists, cell-based qHTS assay (AID 1963582; active = well fitted activation curve with a large enough effect in the signal ratio in the repeat runs, not every such curve was filed as active; the % refers to the signal ratio)
Summary of the method: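 Fluorescence intensity read-out of a beta-lactamase reporter under a p53 response element. Cells were exposed to DMSO-dissolved compounds for 16 h at 37 C, then developed with FRET substrate for 2 h at RT.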

[19] = p53 small molecule agonists, cell-based qHTS assay with rat liver microsomes: qHTS cell viability counter screen (AID 1963580); note: nearly all actives have a fitted effect of over 45% in size
Summary of the method: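 Rat liver microsome (0.5 mg/mL final) and NADPH (0.5 mg/mL final) co-incubation with compounds for 16 h at 37 C on HCT-116 p53RE-bla cells; cytotoxicity taken from intracellular ATP luminescence.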

O=S(=O)(Cl)c1c(Cl)cccc1Cl
Potency [1]: inactive
Potency [2]: inactive
outcome [3]: inactive
outcome [4]: inactive
Potency [5]: inactive
Potency [6]: inactive
Potency [7]: inactive
Potency [8]: inactive
Potency [9]: inactive
Potency [10]: inactive
Potency [11]: inactive
Potency [12]: inactive
Potency [13]: inactive
Potency [14]: inactive
Potency [15]: inactive
Potency [16]: inactive
Potency [17]: inactive

COc1ccccc1N1CCN(CCCNc2cc(=O)n(C)c(=O)n2C)CC1
Potency [1]: inactive
Potency [2]: inactive
outcome [3]: inactive
outcome [4]: inactive
Potency [5]: inactive
Potency [6]: inactive
Potency [7]: inactive
Potency [8]: inactive
Potency [9]: inactive
Potency [10]: inactive
Potency [11]: 10.3 µM (active)
Potency [13]: inactive
Potency [14]: inactive
Potency [17]: inactive

CN(C)C/C=C(/c1ccc(Br)cc1)c1cccnc1
Potency [1]: inactive
Potency [2]: inactive
outcome [3]: inactive
outcome [4]: inactive
Potency [6]: inactive
Potency [7]: inactive
Potency [8]: inactive
Potency [18]: inactive
Potency [9]: inactive
Potency [10]: inactive
Potency [11]: inactive
Potency [12]: inactive
Potency [14]: inactive

FC(F)(F)C(F)(F)C(F)(F)C(F)(F)C(F)(F)C(F)(F)C(F)(F)C(F)(F)C(F)(F)C(F)(F)F
activity change, negative = cytotoxicity [1]: 2.36% [at 8.39 µM]
activity, positive = activation [2]: -2.47% [at 8.39 µM]
activation [3]: -3.4% [at 6.97 µM]
activation [5]: 0.0412% [at 5.99 µM]
activation [6]: -3.19% [at 5.99 µM]
activity change, negative = cytotoxicity [7]: 2.89% [at 5.99 µM]
activity change, negative = cytotoxicity [19]: -0.558% [at 5.99 µM]
activation [18]: -0.0202% [at 5.99 µM]
activity, negative = inhibition [9]: -16.5% [at 5.62 µM]
activation [10]: 9.84% [at 7.02 µM]
activity, negative = inhibition [11]: 8.35% [at 5.58 µM]
activation [12]: -0.0294% [at 6.97 µM]
activation [13]: -1.41% [at 8.39 µM]
activity change, negative = inhibition [14]: -8.96% [at 8.39 µM]
activity change, negative = inhibition [15]: 4.67% [at 8.39 µM]
activation [16]: -0.702% [at 8.39 µM]
activity change, negative = inhibition [17]: 10.1% [at 8.38 µM]
